Bioassay records from PubChem BioAssay.
Only a sample is shown.
aSyn 5UTR act = Activators working through SNCA 5'UTR binding (MLPCN); 300,000 tested, 7.1% active; activity score, % (tested at 7.5 µM), hits read low; AID 1814; alpha-synuclein 5'UTR reporter, activators screen; in the data active = activity score below about -60%
* marks the source's active call; other numbers are inactive results.

SMILES	aSyn 5UTR act
COC(=O)CSc1nc2ccccn2c(=O)c1C=O	-173*
c1ccc(-c2noc(-c3ccc4ccccc4c3)n2)cc1	77
Clc1ccc(-n2ncc3c(NCCCn4ccnc4)ncnc32)cc1	-111*
Nc1nonc1-n1nnc(C(=O)N/N=C/c2ccc(OCc3ccccc3)cc2)c1COc1ccc(F)cc1	-96*
O=C(CSc1nc(-c2ccccc2)ns1)N1CCOCC1	-110*
O=[N+]([O-])c1ccc(NCCOc2ccccc2Cl)nc1	-74*
Fc1cccc(Cn2ccc(-c3ccc4c(c3)OCO4)n2)c1	-97*
Cc1ccnc(NC(=O)C2CCN(S(=O)(=O)c3ccc(C)c(C)c3)CC2)c1	-81*
COc1ccc2cc(C(=O)NCc3ccco3)c(=O)oc2c1	-93*
Cc1cc(C)cc(NS(=O)(=O)c2ccc(-c3cnc(C4CC4)o3)cc2)c1	93
CC(=C/c1ccc(C(C)C)cc1)/C=N/NC(=O)CSc1ccccn1	-164*
Cc1ccc(-c2cn3cccnc3n2)cc1	-119*
O=c1c(C=NCc2ccccc2)c(NCc2ccccc2)nc2ccccn12	-66*
COc1cccc(/C=C2\CCc3ccccc3C2=O)c1	-97*
CCOC(=O)C(C)n1cnc2c(cnn2-c2ccc(Cl)cc2)c1=O (stereo not given)	-135*
C/C(Cl)=C\Cn1c(O)c(N=NC(N)=S)c2cc(Br)ccc21	70
O=C1C(c2cc(=O)c3ccccc3[nH]2)=C(O)c2ccccc21	-118*
N/C(=N\OC(=O)CC1CCCCC1)c1ccccn1	-90*
COCC(C)Nc1ncnc2c1cnn2-c1ccc(Cl)cc1 (stereo not given)	-132*
COC(=O)C1C(=O)C=C(Nc2ccc(F)cc2F)CC1c1ccccc1 (stereo not given)	-114*
O=C(OCC(=O)c1c[nH]c2ccccc12)c1ccco1	-102*
O=c1c(Cl)c(N2CCN(c3ccc(F)cc3)CC2)cnn1-c1nc2ccccc2s1	-112*
O=C(/C=C/c1ccccc1Cl)Nc1ccncc1	-346*
COC(=O)NCC(C)OC(=O)Nc1ccc(Cl)cc1 (stereo not given)	-95*
Cc1ccc(C(=O)NCCn2cc(SCC(=O)Nc3nnc(C)s3)c3ccccc32)cc1	-109*
SMILES	aSyn 5UTR act
O=C(Nc1nccs1)c1cn2ccccc2n1	65
O=C(Nc1ccccc1)c1ccc(-c2ccccc2)s1	-215*
O=C(CNC(=S)NC(=O)C1CCCCC1)c1ccccc1	-126*
COC(=O)c1ccc(-c2ccc(/C=N/NC(=O)CC3(C)OCCCO3)o2)cc1	-67*
COc1ccc(-c2cc3cc(OC)c(OC)cc3cn2)cc1OC	-140*
O=[N+]([O-])c1ccc2nc(-c3ccccc3)[nH]c2c1	-121*
O=C(CNS(=O)(=O)c1cccs1)N1CCc2ccccc2C1	-72*
OCc1ccc(O)c2ncccc12	66
O=C(Nc1ccccc1F)Oc1cccc(OC(=O)Nc2ccccc2F)c1	-108*
CC(C)c1cc(C(=O)NC2CCCCC2)no1	-148*
COC(=O)Cn1ncc2c(C)n(Cc3ccccc3)c(C)c2c1=O	-123*
Cc1csc(NC(=O)CSc2nsc(SCC(=O)Nc3nc(C)cs3)c2C#N)n1	-210*
Cc1ccc(NC(=O)C(=O)NCCCN2CCCC2=O)cc1	-71*
CS(=O)(=O)c1ccccc1C(=O)Nc1ccc(-c2nc3ccccc3[nH]2)cc1	-156*
COc1ccccc1NC(=O)Nc1ccc(N2CCOCC2)cc1	-134*
COc1ccc(C(=O)c2ccc(OC)cc2O)c(O)c1	-120*
CC(C)Oc1cccc(C(=O)C2CCCN(C(=O)CCc3cnn(C)c3)C2)c1 (stereo not given)	-77*
O=C(Nc1cc(Br)ccc1O)c1cc(-c2ccc3c(c2)OCO3)on1	-108*
Cc1ccc(-n2c(C)cc(/C=c3/sc4nc5ccccc5n4c3=O)c2C)cc1	67
CC(C)C(=O)NC(=S)Nc1sc2c(c1C(N)=O)CCCC2	-121*
COc1ccc(C2=NC(c3ccccc3)CO2)cc1 (stereo not given)	-118*
O=c1oc(-c2cccs2)nc2sc3c(c12)CCCCC3	-90*
COc1ccc(NC(=O)C#Cc2ccccc2)cc1OC	-212*
Cc1cc(NC(=O)c2noc3c2CCCCC3)nn1Cc1ccc(Cl)cc1	-71*
CCCCC(=O)Nc1cc2nn(-c3ccc(OC)cc3)nc2cc1C	-67*
SMILES	aSyn 5UTR act
CCOC(=O)c1c(C)oc2c1cc(O)c1ccccc12	-104*
CCCCCCc1cc2cc(C(=O)Nc3ccccc3)c(=O)oc2cc1O	92
C/C(=N\Nc1cccc([N+](=O)[O-])c1)c1cc2ccccc2o1	-166*
COc1ccc2[nH]c(=O)c(CN(Cc3cccs3)S(=O)(=O)c3c(C)ccc4nsnc34)cc2c1	89
O=C(NCc1ccco1)c1cc(-c2cccc(Cl)c2)on1	-92*
CC1(C)CC(=O)C(N=Nc2cccc(S(=O)(=O)N3CCOCC3)c2)=C(O)C1	41
O=C(CCc1nnc(-c2ccc(-c3ccccc3)cc2)o1)NCCc1ccccn1	90
COc1ccccc1C(=O)NNC(=O)c1cccc(C)c1	-139*
O=C(CCS(=O)(=O)c1ccccc1)N(CCCN1CCOCC1)c1nc2ccc(F)cc2s1	-132*
CC1CCC/C(=N/Nc2nc3ccccc3s2)C1 (stereo not given)	-134*
CC(C)(C)C(=O)/C(=C\c1cccc([N+](=O)[O-])c1)n1cncn1	-129*
Cc1ccc(C(=O)NCCCc2ccccc2)c(C)c1	-129*
c1ccc(-c2ccc(OCCOCCn3cncn3)cc2)cc1	-175*
CCCCNc1ncnc2c1cnn2-c1ccc(Cl)cc1	-137*
CNC(=O)c1cc(C(=O)c2ccc(Cl)cc2)c[nH]1	-64*
Cc1nn2c(=O)c(NC(=O)c3ccc(Cl)cc3)cnc2s1	-66*
CCOC(=O)c1cn2nc(Oc3ccc(C)cc3)ccc2n1	-75*
O=C(Nc1ccc(S(=O)(=O)NCc2ccco2)cc1)c1ccc2ccccc2n1	-66*
CC(C)c1ccccc1-n1c(SCC(=O)c2ccc3c(c2)NC(=O)CO3)nc2ccccc2c1=O	51
CC(C)(C)C1CCC(=O)N(CCSc2ccccc2)CC1 (stereo not given)	-145*
O=C(Nc1ccc(NC(=O)c2cccs2)cc1)c1ccccc1	-140*
CC(=O)N1CCc2cc(N=NC3=C(O)CC(C)(C)CC3=O)ccc21	-95*
CCOc1ccc2c(c1)C(C)=CC(C)(C)N2S(=O)(=O)c1ccc(C)cc1	103
COc1ccc(-c2nnc(-c3ccc(C)cc3)o2)cc1	-103*
Nc1ccccc1C(=O)N=Nc1[nH]c(N)c2ccccc12	-101*
SMILES	aSyn 5UTR act
COCCNC(=O)c1c[nH]c2ccc(S(=O)(=O)N3CCc4ccccc43)cc2c1=O	61
O=C(Nc1cccc(Cl)c1)N1CCc2ccccc2C1	-185*
CN(C)C(=S)Nc1nc2ccccc2s1	-137*
CCOC(=O)C/C(C)=N/NC(=O)c1cccs1	-131*
CC(C)N1CCc2c(sc(NC(=O)c3ccc(S(=O)(=O)N4CCc5ccccc54)cc3)c2C(N)=O)C1	-103*
CCCc1nnc(-c2ccc(OC)cc2)o1	-67*
COc1ccc(OC)c(Nc2cc(C)nc3ccc(C)cc23)c1	63
CC(=O)c1sc(NC(=O)c2ccccc2C)nc1C	-88*
N=c1oc2ccccc2cc1C(=O)NC1CCCCCC1	-116*
Cc1ccccc1OCc1nnc2c3cnn(C)c3ncn12	-187*
NC(=O)c1c(NC(=O)C2CCCO2)sc2c1CCCC2 (stereo not given)	-74*
CCc1ccc(-c2cc(C(=O)NCc3ccccn3)c3ccccc3n2)cc1	-227*
CC(C)(C)c1ccc(Oc2ccc(NC(=O)c3ccccc3C(=O)O)cn2)cc1	86
